These results are taken from the supplement of paper PMC6522484.

Structures are written as SMILES. ± gives the standard deviation of the averaged measurements.

Assay [1] concerns DLD1. As to the kind of experiment: cell viability (CellTiter-Glo) relative to plate median (fraction of plate median); higher = more viable cells. Particulars: 5 µM; treatment time 24 h; reporter: 7TFP. The gist of the method: (§1)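 Two independent replicates were averaged for each reported value. Library compounds were applied at a final 5 µM for 24 h to colorectal cancer cell lines stably expressing lentiviral TCF/Wnt firefly luciferase reporters. Firefly luciferase or CellTiterGlo luminescence from each well was normalised to the plate median.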
In general terms: ATP-based viability assays read luminescence as a measure of living cells.

The test system of a further assay is HCT116. The description is as above. Particulars: 5 µM; treatment time 24 h; reporter: TCF4/Wnt. In outline:
as §1

The subject of assay [2] is SW480. The assay is described as above. Particulars: 5 µM; treatment time 24 h; reporter: 7TFP. The gist of the method:
as §1

Assay [3] has as its system DLD1. As to the kind of experiment: TCF/Wnt firefly luciferase reporter signal relative to plate median (fraction of plate median); higher = higher Wnt reporter signal. The following applies: 5 µM; treatment time 24 h; reporter: 7TFP. In outline:
as §1
Background: Reporter assays use an easily measured gene product as a stand-in for the process of interest.

The subject of assay [4] is SW480. The description is as above. The following applies: 5 µM; treatment time 24 h; reporter: 7TFP. The gist of the method: as §1

Regarding `O=C(Oc1cc(O)cc2c1C[C@@H](OC(=O)c1cc(O)c(O)c(O)c1)[C@@H](c1cc(O)c(O)c(O)c1)O2)c1cc(O)c(O)c(O)c1`, the cell viability amounted to 1.06 ± 0.028 with DLD1 [1], 1.1 ± 0.12 in the assay on HCT116 and 1.04 ± 0.021 in the assay on SW480 [2]. Also, the results for the “TCF/Wnt firefly luciferase reporter signal” value in the assay on DLD1 [3] and in the assay on SW480 [4] were 0.89 ± 0.0071 and 0.951 ± 0.048, respectively.
The matching figures for `CC(=O)[C@H]1CC[C@H]2[C@@H]3CCC4=CC(=O)CC[C@]4(C)[C@H]3CC[C@]12C`: 1.01 ± 0.078, 1.02 ± 0.12, 0.992 ± 0.025, 0.979 ± 0.03 and 1.04 ± 0.028.
The matching figures for `CC(=O)NCCCS(=O)(=O)O`: 1.03 ± 0.091, 1.03 ± 0.028, 1.025 ± 0.0071, 1.12 ± 0.11 and 1.06 ± 0.071.
The matching figures for `COc1ccc(-c2coc3cc(OC)cc(OC)c3c2=O)cc1`: 1.03 ± 0.086, 1.04, 1.035 ± 0.0071, 0.963 ± 0.11 and 1.04 ± 0.028.
For the compound `Nc1nccs1`, the cell viability in the assay on DLD1 [1] worked out at 0.985 ± 0.079; with HCT116, 1 ± 0.14; in the assay on SW480 [2], 1.02 ± 0.033. In addition, the figures for the “TCF/Wnt firefly luciferase reporter signal” value in the assay with DLD1 [3] and with SW480 [4] were 1.06 ± 0.13 and 0.986 ± 0.021, respectively.
The matching figures for `CCN(CC)CCOCCOC(=O)C1(c2ccccc2)CCCC1`: 1.03 ± 0.13, 0.887 ± 0.1, 0.916 ± 0.013, 1.12 ± 0.16 and 1.04 ± 0.028.
On the same counts, the results for `CC(C)CCC[C@@H](C)[C@H]1CC[C@H]2[C@@H]3CC(=O)[C@H]4C[C@@H](O)CC[C@]4(C)[C@H]3CC[C@]12C` [5alpha-CHOLESTAN-3beta-OL-6-ONE] are 0.985 ± 0.05, 1.01 ± 0.014, 1.015 ± 0.0071, 0.904 ± 0.15 and 0.874 ± 0.047.
With `C=C1C[C@]23C[C@@]1(O)CC[C@H]2[C@@]12C=C[C@H](O)[C@@](C)(C(=O)O1)[C@H]2[C@@H]3C(=O)O`, the cell viability was 1.03 ± 0.014 with DLD1 [1], 1.08 ± 0.05 in the assay on HCT116 and 1.02 ± 0.052 with SW480 [2]. Besides, the entries for the “TCF/Wnt firefly luciferase reporter signal” value with DLD1 [3] and in the assay on SW480 [4] were 0.88 ± 0.0028 and 0.869 ± 0.14, respectively.
As for `Cc1c(N(C)CS(=O)(=O)O)c(=O)n(-c2ccccc2)n1C`, the cell viability in the assay with DLD1 [1] is 1.04 ± 0.014; in the assay with HCT116 it was 0.968 ± 0.035; with SW480 [2] it was 1.06 ± 0.085. The figures for the “TCF/Wnt firefly luciferase reporter signal” value in the assay on DLD1 [3] and with SW480 [4] were 0.969 ± 0.059 and 1.04 ± 0.059, respectively.
On the same counts, the results for `CC(=O)O[C@H]1C[C@@H](O)C(C)(C)[C@@H]2C[C@@H](OC(C)=O)[C@]3(C)[C@H](CC[C@@]4(C)[C@@H](c5ccoc5)OC(=O)[C@H]5O[C@@]534)[C@@]12C` are 1.04 ± 0.069, 0.947 ± 0.066, 0.945 ± 0.016, 1.04 ± 0.067 and 0.978 ± 0.011.
Take `CCCCCCCCCCCCC[N+](C)(C)Cc1ccccc1`: the figures for the cell viability in the assay on DLD1 [1], in the assay with HCT116 and in the assay on SW480 [2] were 0.848 ± 0.095, 0.743 ± 0.028 and 0.96 ± 0.057, respectively. The “TCF/Wnt firefly luciferase reporter signal” value was found to be 0.725 ± 0.15 in the assay with DLD1 [3] and 0.562 ± 0.074 in the assay on SW480 [4].
The matching figures for `COc1cc(/C=C/C(=O)N2CCC=CC2=O)cc(OC)c1OC`: 0.939 ± 0.037, 0.717 ± 0.099, 1.11 ± 0.042, 0.704 ± 0.14 and 0.773 ± 0.095.
On the same counts, the results for `Cc1ccc(=O)n(-c2ccccc2)c1` are 0.911 ± 0.041, 0.866 ± 0.096, 0.945 ± 0.014, 0.952 ± 0.17 and 1.08 ± 0.14.
The matching figures for `COc1cc2c(cc1OC)-c1cc3ccc(OC)c(OC)c3c[n+]1CC2`: 0.983 ± 0.067, 0.896 ± 0.16, 0.949 ± 0.054, 1.105 ± 0.0071 and 1.01 ± 0.073.
